Of roughly 7,900 targets only a part is listed; those with a hit were picked by preference. About 0.6% of all pairs of compound and target were hits. Values without a mark were called inactive.
Experiments:
Assay in all cases: log2 fold change, soluble protein after heating vs DMSO (PISA); higher = thermal stabilisation; K562 cells, 10 uM, 30 min; active = over 0.2 and 3.5 SD of the protein, either way, in both replicates (recomputed)
[1] = compound: CS(=O)(=O)c1ccc(-c2cnc(N)c(C(=O)Nc3ccccc3)n2)cc1
Method in brief: (§1)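 Soluble protein was quantified by TMTpro 16plex LC-MS/MS after channel sums were equalised. It was obtained as the supernatant after 21,000xg for 90 min from pooled aliquots of K562 cells (2×10^6 cells/mL, 10 μM compound, 30 min) heated for 3 min across 48°C-58°C and extracted in PBS with 0.5% NP-40 at 4°C. Thermal stability values are relative to control samples and come from duplicates. They are given as log2 fold changes.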

crizotinib = compound: C[C@@H](Oc1cc(-c2cnn(C3CCNCC3)c2)cnc1N)c1c(Cl)ccc(F)c1Cl [crizotinib]
Method in brief: as §1

[2] = compound: C[C@@H]1COCCN1C2=NC(=NC(=C2)C3(CC3)S(=O)(=O)C)C4=C5C=CNC5=CC=C4
Method in brief: as §1

[3] = compound: C[C@H](C1=CC=C(C=C1)C(=O)NC2=C3C=CNC3=NC=C2)N
Method in brief: as §1

duvelisib = compound: C[C@H](Nc1ncnc2nc[nH]c12)c1cc2cccc(Cl)c2c(=O)n1-c1ccccc1 [duvelisib]
Method in brief: as §1

gandotinib = compound: Cc1cc(Nc2cc(CN3CCOCC3)c3nc(C)c(Cc4ccc(Cl)cc4F)n3n2)n[nH]1 [gandotinib]
Method in brief: as §1

tozasertib = compound: Cc1cc(Nc2cc(N3CCN(C)CC3)nc(Sc3ccc(NC(=O)C4CC4)cc3)n2)n[nH]1 [tozasertib]
Method in brief: as §1

[4] = compound: Cc1cc(SCc2sc(-c3ccc(C(F)(F)F)cc3)nc2C)ccc1OCC(=O)O
Method in brief: as §1

doramapimod = compound: Cc1ccc(-n2nc(C(C)(C)C)cc2NC(=O)Nc2ccc(OCCN3CCOCC3)c3ccccc23)cc1 [doramapimod]
Method in brief: as §1

ispinesib = compound: Cc1ccc(C(=O)N(CCCN)[C@@H](c2nc3cc(Cl)ccc3c(=O)n2Cc2ccccc2)C(C)C)cc1 [ispinesib]
Method in brief: as §1

bafetinib = compound: Cc1ccc(NC(=O)c2ccc(CN3CC[C@H](N(C)C)C3)c(C(F)(F)F)c2)cc1Nc1nccc(-c2cncnc2)n1 [bafetinib]
Method in brief: as §1

[5] = compound: Cc1cccc(CC(=O)N2CCc3c2ccc(-c2cn(C)c4ncnc(N)c24)c3F)n1
Method in brief: as §1

nilotinib = compound: Cc1cn(-c2cc(NC(=O)c3ccc(C)c(Nc4nccc(-c5cccnc5)n4)c3)cc(C(F)(F)F)c2)cn1 [nilotinib]
Method in brief: as §1

[6] = compound: Cc1nc(Nc2n[nH]c3c2CN(C(=O)N[C@H](CN(C)C)c2ccccc2)C3(C)C)c2sccc2n1
Method in brief: as §1

dasatinib = compound: Cc1nc(Nc2ncc(C(=O)Nc3c(C)cccc3Cl)s2)cc(N2CCN(CCO)CC2)n1 [dasatinib]
Method in brief: as §1

[7] = compound: Cc1ncc(-c2ccnc(Nc3ccc(S(C)(=O)=O)cc3)n2)n1C(C)C
Method in brief: as §1

[8] = compound: Cn1cc(-c2ccc3c(c2)CCN3C(=O)Cc2cccc(C(F)(F)F)c2)c2c(N)ncnc21
Method in brief: as §1

[9] = compound: Cn1cc(-c2ccc3nnc(C(F)(F)c4ccc5ncccc5c4)n3n2)cn1
Method in brief: as §1

tipifarnib = compound: Cn1cncc1[C@@](N)(c1ccc(Cl)cc1)c1ccc2c(c1)c(-c1cccc(Cl)c1)cc(=O)n2C [tipifarnib]
Method in brief: as §1

mubritinib = compound: FC(F)(F)c1ccc(/C=C/c2nc(COc3ccc(CCCCn4ccnn4)cc3)co2)cc1 [mubritinib]
Method in brief: as §1

Sequence of UniProt Q86TU7 (Q86TU7 whole entry, looked up): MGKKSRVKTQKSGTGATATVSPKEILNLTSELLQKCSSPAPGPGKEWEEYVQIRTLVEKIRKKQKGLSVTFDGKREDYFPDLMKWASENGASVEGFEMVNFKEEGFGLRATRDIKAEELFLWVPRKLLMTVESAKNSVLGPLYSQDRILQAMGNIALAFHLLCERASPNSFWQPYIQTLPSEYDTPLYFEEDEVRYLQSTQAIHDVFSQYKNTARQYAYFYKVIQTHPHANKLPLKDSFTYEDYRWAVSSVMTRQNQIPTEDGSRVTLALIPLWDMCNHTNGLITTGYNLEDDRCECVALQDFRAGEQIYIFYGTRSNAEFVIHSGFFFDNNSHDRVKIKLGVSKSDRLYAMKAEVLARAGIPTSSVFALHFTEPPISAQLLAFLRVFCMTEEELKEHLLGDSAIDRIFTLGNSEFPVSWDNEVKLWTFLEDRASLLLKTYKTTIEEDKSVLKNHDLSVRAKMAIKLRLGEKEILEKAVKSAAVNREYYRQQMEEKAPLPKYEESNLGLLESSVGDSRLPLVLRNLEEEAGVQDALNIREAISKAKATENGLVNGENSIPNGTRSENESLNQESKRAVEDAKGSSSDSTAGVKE
Sequence of UniProt P58004 (P58004 whole entry, looked up): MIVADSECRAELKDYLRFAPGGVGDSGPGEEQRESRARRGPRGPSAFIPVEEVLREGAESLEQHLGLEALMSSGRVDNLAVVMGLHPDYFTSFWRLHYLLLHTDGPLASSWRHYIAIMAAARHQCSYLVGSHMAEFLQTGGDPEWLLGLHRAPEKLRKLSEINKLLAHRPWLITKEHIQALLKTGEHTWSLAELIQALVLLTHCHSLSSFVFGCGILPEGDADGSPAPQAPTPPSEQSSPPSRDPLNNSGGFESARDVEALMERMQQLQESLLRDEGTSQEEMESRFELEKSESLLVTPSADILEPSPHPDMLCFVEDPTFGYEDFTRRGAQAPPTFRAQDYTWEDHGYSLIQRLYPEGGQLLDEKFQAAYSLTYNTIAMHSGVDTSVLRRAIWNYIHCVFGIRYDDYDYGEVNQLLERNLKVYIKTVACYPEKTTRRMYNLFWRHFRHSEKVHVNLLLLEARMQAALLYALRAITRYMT
Sequence of UniProt Q96DM3 (Q96DM3 whole entry, looked up): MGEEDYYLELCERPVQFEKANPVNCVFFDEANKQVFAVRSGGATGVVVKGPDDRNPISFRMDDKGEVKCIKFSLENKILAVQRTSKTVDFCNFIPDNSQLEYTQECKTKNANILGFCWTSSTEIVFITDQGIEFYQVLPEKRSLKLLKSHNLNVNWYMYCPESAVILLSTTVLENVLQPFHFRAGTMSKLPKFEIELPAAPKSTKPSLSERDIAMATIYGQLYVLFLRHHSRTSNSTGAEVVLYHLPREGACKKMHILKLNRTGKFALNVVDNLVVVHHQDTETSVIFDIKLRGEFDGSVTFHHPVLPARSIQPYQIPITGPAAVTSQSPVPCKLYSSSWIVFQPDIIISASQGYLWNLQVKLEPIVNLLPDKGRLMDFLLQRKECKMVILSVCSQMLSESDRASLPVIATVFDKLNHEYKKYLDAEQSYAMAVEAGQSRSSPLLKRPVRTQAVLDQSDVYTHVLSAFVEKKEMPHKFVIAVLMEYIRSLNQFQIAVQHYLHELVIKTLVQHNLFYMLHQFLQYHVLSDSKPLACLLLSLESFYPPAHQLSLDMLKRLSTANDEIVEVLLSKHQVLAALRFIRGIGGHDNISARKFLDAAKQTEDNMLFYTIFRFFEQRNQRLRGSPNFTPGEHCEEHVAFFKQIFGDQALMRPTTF
Sequence of UniProt Q99961 (Q99961 whole entry, looked up): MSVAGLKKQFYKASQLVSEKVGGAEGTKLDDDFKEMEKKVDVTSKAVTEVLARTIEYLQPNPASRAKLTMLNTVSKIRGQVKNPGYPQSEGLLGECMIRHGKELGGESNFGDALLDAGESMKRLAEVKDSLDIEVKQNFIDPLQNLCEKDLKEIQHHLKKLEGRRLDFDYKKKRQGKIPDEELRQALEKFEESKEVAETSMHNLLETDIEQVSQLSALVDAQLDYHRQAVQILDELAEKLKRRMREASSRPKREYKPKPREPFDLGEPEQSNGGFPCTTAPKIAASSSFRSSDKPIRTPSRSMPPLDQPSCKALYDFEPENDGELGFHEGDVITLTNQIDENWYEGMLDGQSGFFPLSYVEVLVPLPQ
Sequence of UniProt Q9NTZ6 (Q9NTZ6 whole entry, looked up): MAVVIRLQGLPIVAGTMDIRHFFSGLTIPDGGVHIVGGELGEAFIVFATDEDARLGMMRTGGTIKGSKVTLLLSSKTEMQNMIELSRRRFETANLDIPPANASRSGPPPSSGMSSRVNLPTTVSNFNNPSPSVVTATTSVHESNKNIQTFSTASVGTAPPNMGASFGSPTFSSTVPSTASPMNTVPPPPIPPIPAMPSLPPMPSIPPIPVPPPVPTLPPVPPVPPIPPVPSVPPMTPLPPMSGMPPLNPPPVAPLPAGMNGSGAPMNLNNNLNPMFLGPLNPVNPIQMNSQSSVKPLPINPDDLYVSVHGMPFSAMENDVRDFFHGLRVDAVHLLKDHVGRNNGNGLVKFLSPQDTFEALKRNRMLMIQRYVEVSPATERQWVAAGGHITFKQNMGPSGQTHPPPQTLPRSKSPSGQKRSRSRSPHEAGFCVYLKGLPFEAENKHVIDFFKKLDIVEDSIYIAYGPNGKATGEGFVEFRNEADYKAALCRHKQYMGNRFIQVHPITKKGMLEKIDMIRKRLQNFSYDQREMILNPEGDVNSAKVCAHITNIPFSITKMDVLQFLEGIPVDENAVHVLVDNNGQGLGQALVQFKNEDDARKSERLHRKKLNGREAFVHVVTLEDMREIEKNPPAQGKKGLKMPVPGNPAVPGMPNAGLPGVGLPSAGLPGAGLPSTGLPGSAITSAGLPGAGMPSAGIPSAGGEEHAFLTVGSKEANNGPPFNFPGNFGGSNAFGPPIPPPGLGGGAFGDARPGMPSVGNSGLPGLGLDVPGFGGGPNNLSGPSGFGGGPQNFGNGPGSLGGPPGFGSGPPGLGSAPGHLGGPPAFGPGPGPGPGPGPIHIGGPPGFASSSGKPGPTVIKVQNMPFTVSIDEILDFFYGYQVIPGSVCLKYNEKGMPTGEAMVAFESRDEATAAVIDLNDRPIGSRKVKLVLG
Sequence of UniProt Q5VZM2 (Q5VZM2 whole entry, looked up): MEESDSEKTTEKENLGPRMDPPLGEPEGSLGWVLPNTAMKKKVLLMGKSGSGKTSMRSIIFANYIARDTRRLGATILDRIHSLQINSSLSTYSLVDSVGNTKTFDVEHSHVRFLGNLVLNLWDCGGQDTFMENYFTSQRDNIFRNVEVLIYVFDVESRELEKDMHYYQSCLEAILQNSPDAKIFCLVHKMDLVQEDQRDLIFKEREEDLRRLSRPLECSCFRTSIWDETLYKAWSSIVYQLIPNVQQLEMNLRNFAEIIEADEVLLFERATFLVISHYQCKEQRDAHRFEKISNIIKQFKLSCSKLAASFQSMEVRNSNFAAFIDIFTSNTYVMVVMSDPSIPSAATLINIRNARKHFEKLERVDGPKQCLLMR
Sequence of UniProt Q06609 (Q06609 whole entry, looked up): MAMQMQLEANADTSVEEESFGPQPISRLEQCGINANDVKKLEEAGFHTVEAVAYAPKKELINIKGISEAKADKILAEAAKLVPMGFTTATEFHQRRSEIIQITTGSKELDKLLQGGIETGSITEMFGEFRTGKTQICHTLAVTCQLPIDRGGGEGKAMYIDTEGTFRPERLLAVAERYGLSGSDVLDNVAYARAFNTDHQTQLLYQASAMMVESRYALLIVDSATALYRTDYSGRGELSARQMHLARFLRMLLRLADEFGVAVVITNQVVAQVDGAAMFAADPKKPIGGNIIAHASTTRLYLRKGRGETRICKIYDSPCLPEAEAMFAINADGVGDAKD
Sequence of UniProt Q9NTJ5 (Q9NTJ5 whole entry, looked up): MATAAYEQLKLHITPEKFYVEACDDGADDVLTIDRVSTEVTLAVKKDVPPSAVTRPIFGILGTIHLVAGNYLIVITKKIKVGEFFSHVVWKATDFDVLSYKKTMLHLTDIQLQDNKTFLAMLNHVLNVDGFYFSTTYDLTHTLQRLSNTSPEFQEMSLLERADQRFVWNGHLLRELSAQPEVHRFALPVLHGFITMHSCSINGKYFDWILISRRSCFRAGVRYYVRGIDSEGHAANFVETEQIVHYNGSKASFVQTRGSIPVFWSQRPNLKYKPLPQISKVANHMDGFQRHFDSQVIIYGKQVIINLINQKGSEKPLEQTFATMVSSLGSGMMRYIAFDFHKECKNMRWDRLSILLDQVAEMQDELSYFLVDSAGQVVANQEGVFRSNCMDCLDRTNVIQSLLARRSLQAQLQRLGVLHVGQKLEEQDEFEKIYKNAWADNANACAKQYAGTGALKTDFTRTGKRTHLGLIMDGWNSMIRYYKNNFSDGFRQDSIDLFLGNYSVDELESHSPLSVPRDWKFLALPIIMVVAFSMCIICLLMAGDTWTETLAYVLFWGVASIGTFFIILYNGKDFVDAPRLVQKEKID
Sequence of UniProt P18754 (P18754 whole entry, looked up): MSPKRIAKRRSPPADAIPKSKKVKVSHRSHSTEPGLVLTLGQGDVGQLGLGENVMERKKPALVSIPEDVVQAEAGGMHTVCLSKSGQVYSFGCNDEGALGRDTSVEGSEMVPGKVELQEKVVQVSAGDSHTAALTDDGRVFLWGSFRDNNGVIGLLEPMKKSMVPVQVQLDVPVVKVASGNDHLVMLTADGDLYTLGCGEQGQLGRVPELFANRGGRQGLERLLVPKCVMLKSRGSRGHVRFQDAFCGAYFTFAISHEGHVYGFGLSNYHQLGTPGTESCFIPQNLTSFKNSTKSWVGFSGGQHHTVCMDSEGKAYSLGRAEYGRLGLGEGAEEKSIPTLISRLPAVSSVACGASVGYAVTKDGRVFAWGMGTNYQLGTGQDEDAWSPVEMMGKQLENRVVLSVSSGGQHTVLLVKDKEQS
Sequence of UniProt Q8N0T1 (Q8N0T1 whole entry, looked up): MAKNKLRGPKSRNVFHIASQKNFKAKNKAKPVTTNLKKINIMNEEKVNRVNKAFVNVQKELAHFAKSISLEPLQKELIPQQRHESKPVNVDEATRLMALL

Target | log2 fold change [1] | log2 fold change (crizotinib) | log2 fold change [2] | log2 fold change [3] | log2 fold change (duvelisib) | log2 fold change (gandotinib) | log2 fold change (tozasertib) | log2 fold change [4] | log2 fold change (doramapimod) | log2 fold change (ispinesib) | log2 fold change (bafetinib) | log2 fold change [5] | log2 fold change (nilotinib) | log2 fold change [6] | log2 fold change (dasatinib) | log2 fold change [7] | log2 fold change [8] | log2 fold change [9] | log2 fold change (tipifarnib) | log2 fold change (mubritinib)
RNF167 (UniProt Q9H6Y7) | 0.087 | -0.133 | -0.097 | 0.082 | -0.026 | -0.045 | 0.027 | 0.018 | -0.056 | -0.668 (active) | -0.049 | -0.012 | 0.049 | -0.014 | 0.039 | 0.025 | -0.068 | 0.032 | 0.008 | 0.001
SCAF11 (UniProt Q99590) | 0.021 | -0.06 | -0.069 | 0.229 | -0.069 | 0.543 | -0.037 | -0.106 | -0.05 | -0.012 | 0.173 | -0.144 | 0.078 | -0.007 | 0.144 | 0.379 | -0.05 | -0.03 | 0.067 | 0.052
SESN2 (UniProt P58004) | 0.042 | -0.191 | -0.028 | 0.077 | -0.018 | -0.046 | 0 | 0.006 | 0.192 | -0.322 | -0.09 | 0.136 | -0.02 | -0.207 | -0.034 | -0.063 | 0.069 | -0.069 | -0.213 | 0.042
RPL31 (UniProt P62899) | -0.08 | 0.079 | -0.56 | 0.396 | -0.158 | 0.35 | 0.029 | -0.001 | 0.173 | -0.167 | 0.342 | 0.024 | 0.001 | 0.179 | 0.14 | -0.041 | -0.231 | -0.082 | 0.151 | -0.095
RCC1 isoform 2 (UniProt P18754) | 0.418 (active) | -0.032 | 0.13 | -0.04 | 0.158 | -0.1 | -0.002 | 0.154 | -0.008 | -0.007 | 0.013 | 0.002 | 0.069 | -0.137 | -0.159 | 0 | 0.139 | -0.004 | -0.112 | 0.296
RPS14 (UniProt P62263) | -0.049 | -0.075 | -0.22 | 0.183 | -0.131 | 0.056 | 0.016 | 0.023 | 0.071 | 0.002 | 0.265 | -0.061 | 0.029 | 0.184 | -0.011 | -0.047 | -0.081 | -0.091 | 0.07 | -0.05
RBIS (UniProt Q8N0T1) | -0.157 | -0.097 | -0.086 | 0.069 | -0.028 | 0.053 | -0.014 | -0.045 | 0.062 | 0.009 | 0.012 | -0.058 | -0.058 | 0.101 | 0.008 | -0.079 | 0.023 | 0.004 | -0.02 | 0.021
SETD3 (UniProt Q86TU7) | 0.007 | 0.051 | 0.076 | -0.012 | 0.005 | 0.021 | -0.037 | 0.012 | -0.026 | 0.059 | -0.015 | -0.005 | 0.002 | -0.009 | 0.006 | -0.023 | 0.033 | 0.031 | 0.029 | 0.052
RSL1D1 (UniProt O76021) | -0.146 | 0.037 | -0.33 | 0.456 | -0.169 | 0.146 | 0.066 | -0.037 | 0.312 | 0.251 | 0.288 | -0.027 | 0.117 | 0.109 | 0.239 | 0.264 | -0.427 | -0.18 | 0.15 | -0.244
RAVER1 (UniProt E9PAU2) | 0.061 | 0.049 | 0.188 | -0.381 | 0.066 | -0.091 | 0.264 | 0.132 | 0.002 | -0.171 | -0.155 | 0 | -0.091 | -0.319 | -0.309 | -0.299 | 0.155 | 0.011 | -0.351 | 0.134
RMC1 (UniProt Q96DM3) | 0.021 | -0.509 (active) | 0.061 | -0.012 | -0.005 | 0.027 | 0.026 | 0.066 | 0.038 | -0.254 (active) | -0.043 | 0.072 | -0.032 | -0.047 | -0.063 | -0.082 | 0.03 | -0.016 | 0.045 | 0.012
SH3GL1 (UniProt Q99961) | 0.067 | -0.144 | 0.024 | 0.062 | 0.019 | -0.031 | 0.045 | 0.103 | 0.007 | -0.156 | -0.018 | 0.069 | -0.084 | -0.18 | -0.262 | -0.014 | 0.055 | 0.02 | -0.114 | 0.122
SACM1L (UniProt Q9NTJ5) | 0.026 | 0 | 0.062 | -0.094 | 0.031 | -0.065 | 0.058 | 0.005 | -0.055 | -0.096 | -0.011 | -0.022 | 0.044 | -0.002 | 0.012 | 0.012 | -0.009 | 0 | -0.024 | -0.002
RBM12 (UniProt Q9NTZ6) | 0.079 | 0.005 | 0.16 | -0.109 | 0.011 | -0.132 | 0.04 | 0.1 | -0.076 | 0.008 | 0.026 | 0.046 | -0.108 | -0.227 | -0.287 | -0.09 | 0.048 | 0.015 | -0.061 | 0.032
RRAGB (UniProt Q5VZM2) | 0.016 | -0.131 | 0.01 | -0.123 | 0.01 | -0.008 | -0.007 | -0.011 | 0.015 | -0.065 | -0.079 | -0.045 | 0.031 | -0.003 | 0.041 | 0.009 | 0.06 | 0.043 | -0.025 | 0.037
RAD51 (UniProt Q06609) | 0.005 | -0.061 | -0.079 | -0.019 | 0.108 | 0.01 | -0.026 | -0.005 | -0.025 | -0.009 | -0.002 | 0.021 | -0.082 | -0.006 | -0.009 | 0.04 | 0.037 | 0.003 | 0.11 | -0.017

From the supplement of paper PMC10849652
